Screening results deposited in PubChem by Broad Institute.
A selection follows.
aSyn UTR act – Activators via SNCA 5'UTR binding, MLPCN. alpha-synuclein 5'UTR reporter, activators screen. activity score, % (tested at 7.5 µM), hits read low. 300,000 tested, 7.1% active. AID 1814, 2009; in the data active = activity score below about -60%
Active calls of the source: *.

SMILES	aSyn UTR act
NC(=O)c1c(NC(=O)c2cnccn2)sc2c1CCCC2	-216.7*
Cc1cc(C)cc(C(=O)Nc2ccc(N3CCCC3)cc2)c1	-120.5*
CCOC(=O)C1CCN(C(=O)c2cc3cc4cc(OC)ccc4nc3o2)CC1	-71.1*
O=C(NNC(=S)NC(=O)c1sc2ccccc2c1Cl)c1ccc(Cl)cc1	-67.0*
COC(=O)C1C(=O)c2c([nH]c(C(=O)OCC3CCCO3)c2C)CC1C (configuration not stated)	-112.9*
CCOc1ccc(/C=C2/SC(=O)NC2=S)cc1	-94.8*
Cc1c(OCC(=O)Nc2cccnc2)ccc2c3c(c(=O)oc12)CCC3	57.7
CCS(=O)(=O)N1N=C(c2cccs2)CC1c1cc2cc(C)ccc2nc1Cl (configuration not stated)	-67.0*
CCN(CC)S(=O)(=O)c1ccc2oc(Nc3ccccc3)nc2c1	-128.8*
O=C(Nc1ccc2c(c1)OCO2)N1CCC(CO)(CC2CCCCO2)CC1 (configuration not stated)	-90.9*
Fc1cccc(/C=N/Nc2ncnc3nc[nH]c23)c1	-92.7*
COc1ccc2[nH]c(=O)c(CNc3ccccc3)cc2c1	-167.3*
O=C(COc1ccc(F)c(Cl)c1)c1ccc[nH]1	-70.8*
CN1CCN(c2ccc(NC(=O)c3cc4ccccc4o3)cc2)CC1	-64.0*
Clc1c(CSc2nc3ccccc3o2)nc2sccn12	-117.4*
O=C(Cc1cnn(-c2ccccc2)c1)c1ccc(O)c(O)c1O	-81.0*
COc1cc(/C=N/NC(=O)c2cc(-c3ccccc3)sc2N)cc(OC)c1OC	-70.0*
Cc1nc(NC(=O)c2cccc(Cl)c2)sc1C(=O)N1CCCCC1	-137.9*
Cn1cc(C(=O)Nc2ccccn2)c(=O)c2ccccc21	-113.7*
Cc1ccc(NC(=O)Nc2cccs2)c(Cl)c1	-201.0*
COc1cccc(N/C=C/c2onc(C)c2[N+](=O)[O-])c1	-151.1*
CCc1ccc(NC(=O)Nc2ccc3c(c2)CCC3)cc1	-125.5*
O=C(NC(=S)Nc1ccc(N2CCOCC2)cc1)c1ccccc1	-147.5*
COc1ccc(Oc2ccc(-c3ccn[nH]3)cc2)cc1	-76.2*
CCOc1ccc(-c2nnc(NC(=O)c3ccc(OCC(C)C)c(OC)c3)o2)cc1	58.5
SMILES	aSyn UTR act
O=C(N/N=C/c1cc(Br)cc(Cl)c1O)c1ccc2c(c1)OCO2	50.0
Cc1ccc2[nH]c3c(=O)n(N)c(C)nc3c2c1	-69.6*
COc1ccccc1/C=C/C(=O)Nc1cccnc1Cl	-132.5*
CCOC(=O)C(C)Oc1cccc2c(=O)n(CC(=O)NCc3ccco3)ccc12 (configuration not stated)	73.0
CCS(=O)(=O)c1ccc2oc(Nc3ccccc3C)nc2c1	-121.9*
Clc1c(CSc2nc3ccccc3o2)nc2ccccn12	-117.0*
C=CCOc1ccc(NC(=O)C(=O)NCCCn2ccnc2)cc1	51.0
C/C(=C\C(=O)c1cccnc1)Nc1ccc(O)cc1	-77.4*
c1ccc(-c2nnnc3ccccc23)cc1	-165.1*
CCc1ccc(C(=O)COC(=O)c2cccs2)cc1	-139.0*
Cc1cc(=O)oc2cc(NC(=O)c3ccccc3OC(F)F)ccc12	-113.7*
CCc1nnc(NC(=O)c2ccc(-c3ccccc3Cl)o2)s1	-160.5*
Cc1ccc(-c2nc3c(=O)n(C)c4ccccc4c3o2)cc1	-72.3*
CCc1c(C(=O)Nc2nnc(C3CC3)s2)csc1C	-118.6*
O=C(CC(Nc1ccc(F)cc1)C(=O)OCC(=O)c1cccs1)c1ccccc1 (configuration not stated)	-112.7*
Cn1cccc1-c1nc2ccc([N+](=O)[O-])cc2[nH]1	-175.0*
Cc1ccc(-n2nnc3ccccc3c2=O)cc1C	-149.7*
COc1cc2sc(NC(=O)c3ccco3)nc2cc1Cl	-189.0*
CCOC(=O)C1(CCCc2ccccc2)CCN(Cc2cnc(C)s2)CC1	-62.5*
CCOc1cc(-c2nc3ccccc3s2)ccc1O	-98.4*
COc1ccc(N=Cc2nc(-c3ccccc3)oc2OC(=O)c2ccccc2)cc1	-91.7*
Cc1cccc(-c2nnc(SCC(=O)N3CCOCC3)o2)c1	-70.2*
Cc1ccc(NC(=O)Nc2ccon2)cc1	-101.6*
O=C(N/N=C/c1ccc(OC(=O)c2ccccc2Cl)cc1)c1ccccn1	-112.2*
CCCC(=O)Nc1ccc2oc(-c3cccnc3)nc2c1	-79.8*
SMILES	aSyn UTR act
CCCOc1ccc(-c2c(=O)n(O)c3ccccc3[n+]2[O-])cc1	-176.4*
Cc1cc(C)c(S(=O)(=O)Nc2cc(SCC(=O)O)c(O)c3ccccc23)cc1C	66.8
Cc1ccc(-c2nnc(SCC#CCOC(=O)c3cccs3)o2)cc1	-70.6*
Cc1nc(C#N)c(N/N=C/c2cccc(Cl)c2)o1	-126.4*
O=C(Nc1ccc(-c2noc(-c3cccs3)n2)cc1)c1cccnc1	-93.5*
COCCNC(=O)CSc1nc2ccc(N3CCOCC3)cc2c(=O)n1Cc1ccc(OC)cc1	-79.9*
